Measurements: PubChem BioAssay (NCATS)
Several values for one entry are separate records, joined by “and”; a condition that tells them apart may be missing. Identical values can stand only once. Inconclusive results are not listed. Activity calls are given as the source filed them. Calls follow the shape of the dose curve; as a rule, active = well fitted curve in the direction sought with a large enough effect; inconclusive = small, poorly fitted or top-dose-only effect, or another doubt; inactive = no such curve, though single readings can be large; an effect the other way counts as inactive or inconclusive.

What was measured:
TAB109 = test: qHTS profiling for inhibitors of Plasmodium falciparum proliferation (AID 504749); also: nearly all actives have a fitted effect of over 60% in size; also: potency is read from the fitted curve at half-maximal effect; settings: P. falciparum in erythrocytes, SYBR Green DNA, 72 h; series mostly up to 28.7 µM
In short: (§1)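 SYBR Green fluorescence of parasite DNA, read after lysis and overnight dark incubation, measured growth over 72 h in erythrocyte culture at 0.3% parasitemia and 2.5% hematocrit. Data normalised to DMSO and 0.29 uM artemisinin, with plate-drift correction.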

TAB113 = test: as above; settings: P. falciparum in erythrocytes, SYBR Green DNA, 72 h; series mostly up to 28.7 µM
In short: as §1

TAB165 = test: as above; settings: P. falciparum in erythrocytes, SYBR Green DNA, 72 h; series mostly up to 28.7 µM
In short: as §1

W2 = test: as above; settings: P. falciparum in erythrocytes, SYBR Green DNA, 72 h; series mostly up to 28.7 µM
In short: as §1

CRL-7250 = normal cell line; test: Cytotoxic Profiling of Annotated Libraries Using Quantitative High-Throughput Screening (AID 1296008); settings: Five cell lines viability, CellTiter-Glo ATP luminescence, 48-72 h; max response: hits give low values; also: nearly all actives have a fitted effect of over 60% in size; as to max response: % is scaled to controls: 0 for no effect and ±100 for the full control effect
In short: (§2)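 Cytotoxicity was measured as CellTiter-Glo ATP luminescence, read after 10 min at room temperature. Compound treatment of the cells lasted 48 or 72 hr at 37 degrees Celsius in a qHTS format.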

HEK293 = test: as above; settings: Five cell lines viability, CellTiter-Glo ATP luminescence, 48-72 h; max response: hits give low values
In short: as §2

HaCat [1] = test: as above; settings: Five cell lines viability, CellTiter-Glo ATP luminescence, 48-72 h; max response: hits give low values
In short: as §2

KB-3-1 = test: as above; settings: Five cell lines viability, CellTiter-Glo ATP luminescence, 48-72 h; max response: hits give low values
In short: as §2

NIH3T3 [2] = test: as above; settings: Five cell lines viability, CellTiter-Glo ATP luminescence, 48-72 h; max response: hits give low values
In short: as §2

HACAT [3] = test: qHTS assay to identify novel small-molecules to repurpose for Merkel cell carcinoma treatment (AID 1296009); settings: MCC and control cell lines, CellTiter-Glo viability, 72 h; at 44.8 µM (top of the series) unless noted; also: nearly all actives have a fitted effect of over 60% in size
In short: (§3)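 Cell viability, measured as CellTiter-Glo luminescence, was normalized between DMSO and no-cell wells. The cells had been exposed to 8- or 11-point compound dilutions for 72 hr at 37 degree celsius.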

HEK293T = test: as above; settings: MCC and control cell lines, CellTiter-Glo viability, 72 h; at 44.8 µM (top of the series) unless noted
In short: as §3

MCC-13 = test: as above; settings: MCC and control cell lines, CellTiter-Glo viability, 72 h; series mostly up to 46 µM
In short: as §3

MCC-26 = test: as above; settings: MCC and control cell lines, CellTiter-Glo viability, 72 h; series mostly up to 46 µM
In short: as §3

MKL-1 = test: as above; settings: MCC and control cell lines, CellTiter-Glo viability, 72 h; series mostly up to 46 µM
In short: as §3

MKL-2 = test: as above; settings: MCC and control cell lines, CellTiter-Glo viability, 72 h; series mostly up to 46 µM
In short: as §3

NIH3T3 [4] = test: as above; settings: MCC and control cell lines, CellTiter-Glo viability, 72 h; at 44.8 µM (top of the series) unless noted
In short: as §3

UISO = test: as above; settings: MCC and control cell lines, CellTiter-Glo viability, 72 h; series mostly up to 46 µM
In short: as §3

WaGa = test: as above; settings: MCC and control cell lines, CellTiter-Glo viability, 72 h; series mostly up to 46 µM
In short: as §3

C33A = test: Primary qHTS to identify gynecologic anti-cancer compounds using libraries of approved drugs and bioactive compounds (AID 1345084); settings: Gynecologic cancer cell panel viability, ATPlite luminescence, 48 h; series mostly up to 57.5 µM; also: % is scaled to controls: 0 for no effect and ±100 for the full control effect; nearly all actives have a fitted effect of over 55% in size
In short: (§4)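 Five-concentration response, 48 h; readout is ATP-driven luciferase luminescence.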

CAOV3 = test: as above; settings: Gynecologic cancer cell panel viability, ATPlite luminescence, 48 h; series mostly up to 57.5 µM
In short: as §4

Cn1c(=O)c2c(ncn2CC2OCCO2)n(C)c1=O
inactive: Potency (TAB109) | Potency (TAB113) | Potency (TAB165) | Potency (W2) | max response (CRL-7250) -4.54% and 1.94% | outcome (HEK293) | max response (HaCat [1]) -3.76% | outcome (HaCat [1]) | max response (KB-3-1) 6.93% and 8.78% | max response (NIH3T3 [2]) 0.911% | outcome (NIH3T3 [2]) | outcome (HACAT [3]) | outcome (HEK293T) | Potency (MCC-13) | Potency (MCC-26) | Potency (MKL-1) | Potency (MKL-2) | outcome (NIH3T3 [4]) | Potency (UISO) | Potency (WaGa) | Potency (C33A) | Potency (CAOV3)

NS(=O)(=O)c1cc2c(cc1C(F)(F)F)NC(Cc1ccccc1)NS2(=O)=O (centres undefined)
inactive: max response (CRL-7250) -4.39% | outcome (HEK293) | outcome (HaCat [1]) | max response (KB-3-1) -0.539% | outcome (NIH3T3 [2]) | outcome (HACAT [3]) | outcome (HEK293T) | Potency (MCC-13) | Potency (MCC-26) | Potency (MKL-1) | Potency (MKL-2) | outcome (NIH3T3 [4]) | Potency (UISO) | Potency (WaGa) | Potency (C33A) | Potency (CAOV3)

CCCCN1CCCC[C@H]1C(=O)Nc1c(C)cccc1C
inactive: Potency (TAB109) | Potency (TAB113) | Potency (TAB165) | max response (CRL-7250) 2.72% and -2.26% | max response (HEK293) -17.3% and -9.85% | max response (HaCat [1]) -56.1% | max response (KB-3-1) 2.43% | outcome (KB-3-1) | max response (NIH3T3 [2]) -0.105% and -0.406% | Potency (MCC-13) | Potency (MCC-26) | Potency (MKL-1) | Potency (MKL-2) | Potency (UISO) | Potency (WaGa) | Potency (C33A)
active: Potency (W2) 6.75 µM

CN1CCC[C@@H]1Cc1c[nH]c2ccc(CCS(=O)(=O)c3ccccc3)cc12
inactive: Potency (TAB113) | outcome (CRL-7250) | max response (HEK293) -1.58% | outcome (HEK293) | outcome (HaCat [1]) | max response (KB-3-1) -5.28% | outcome (KB-3-1) | max response (NIH3T3 [2]) -4.41% | outcome (NIH3T3 [2]) | outcome (HACAT [3]) | outcome (HEK293T) | Potency (MCC-13) | Potency (MCC-26) | Potency (MKL-1) | Potency (MKL-2) | outcome (NIH3T3 [4]) | Potency (UISO) | Potency (WaGa) | Potency (C33A) | Potency (CAOV3)
active: Potency (W2) 4.78 µM

CNC(=O)Oc1ccc2c(c1)[C@]1(C)CCN(C)[C@@H]1N2C
active: Potency (TAB109) 2.24 µM | Potency (TAB165) 1.58 µM | Potency (W2) 1.51 µM
inactive: outcome (CRL-7250) | outcome (HEK293) | max response (HaCat [1]) -0.257% | outcome (HaCat [1]) | max response (KB-3-1) -5.47% | outcome (KB-3-1) | max response (NIH3T3 [2]) -4.44% | outcome (NIH3T3 [2]) | outcome (HACAT [3]) | outcome (HEK293T) | Potency (MCC-13) | Potency (MCC-26) | Potency (MKL-1) | Potency (MKL-2) | outcome (NIH3T3 [4]) | Potency (UISO) | Potency (WaGa) | Potency (C33A) | Potency (CAOV3)

CC(C)(O)c1ccccc1CC[C@@H](SCC1(CC(=O)O)CC1)c1cccc(/C=C/c2ccc3ccc(Cl)cc3n2)c1
inactive: max response (CRL-7250) -23.3% | max response (HEK293) 4.81% | outcome (HaCat [1]) | max response (KB-3-1) -11.2% and 6.98% | max response (NIH3T3 [2]) -22.4% | outcome (NIH3T3 [2]) | outcome (HACAT [3]) | Potency (MCC-13) | Potency (MCC-26) | Potency (MKL-1) | Potency (MKL-2) | outcome (NIH3T3 [4]) | Potency (UISO) | Potency (WaGa) | Potency (C33A)

CC(C)(C)NCC(O)COc1ccc(NC(=O)NC2CCCCC2)cc1 (centres undefined)
inactive: Potency (TAB109) | Potency (TAB113) | Potency (TAB165) | Potency (W2) | outcome (CRL-7250) | outcome (HEK293) | outcome (HaCat [1]) | max response (KB-3-1) 0.958% | outcome (NIH3T3 [2]) | outcome (HACAT [3]) | outcome (HEK293T) | Potency (MCC-13) | Potency (MCC-26) | Potency (MKL-1) | Potency (MKL-2) | outcome (NIH3T3 [4]) | Potency (UISO) | Potency (WaGa) | Potency (C33A) | Potency (CAOV3)

O=C1O[C@H](CO)[C@@H](O)[C@H](O)[C@H]1O
inactive: outcome (CRL-7250) | outcome (HEK293) | outcome (HaCat [1]) | max response (KB-3-1) 25.2% | max response (NIH3T3 [2]) -2.57% | outcome (HACAT [3]) | outcome (HEK293T) | Potency (MCC-13) | Potency (MCC-26) | Potency (MKL-1) | Potency (MKL-2) | Potency (UISO) | Potency (WaGa) | Potency (C33A) | Potency (CAOV3)

Nc1ccc(S(=O)(=O)NC(=O)c2ccccc2)cc1
inactive: Potency (TAB109) | Potency (TAB113) | Potency (TAB165) | Potency (W2) | max response (CRL-7250) -4.44% | outcome (HEK293) | outcome (HaCat [1]) | max response (KB-3-1) 18.9% | max response (NIH3T3 [2]) -0.704% | outcome (HACAT [3]) | outcome (HEK293T) | Potency (MCC-13) | Potency (MCC-26) | Potency (MKL-1) | Potency (MKL-2) | Potency (UISO) | Potency (WaGa) | Potency (C33A) | Potency (CAOV3)

O=C1c2c(O)cccc2Cc2cccc(O)c21
inactive: Potency (TAB109) | Potency (TAB113) | Potency (TAB165) | Potency (W2) | max response (CRL-7250) 0.516% | outcome (HEK293) | outcome (HaCat [1]) | max response (KB-3-1) -0.793% | max response (NIH3T3 [2]) 4.73% | outcome (HACAT [3]) | outcome (HEK293T) | Potency (MCC-13) | Potency (MCC-26) | Potency (MKL-1) | Potency (MKL-2) | Potency (UISO) | Potency (WaGa) | Potency (C33A) | Potency (CAOV3)

CCCCOC(=O)c1ccc(O)cc1
inactive: Potency (TAB109) | Potency (TAB113) | Potency (TAB165) | max response (CRL-7250) 0.245% | outcome (HEK293) | outcome (HaCat [1]) | max response (KB-3-1) 0.659% | max response (NIH3T3 [2]) -12.6% | outcome (HACAT [3]) | outcome (HEK293T) | Potency (MCC-13) | Potency (MCC-26) | Potency (MKL-1) | Potency (MKL-2) | Potency (UISO) | Potency (WaGa) | Potency (C33A) | Potency (CAOV3)

OCC(CO)N[C@H]1C[C@](O)(CO)[C@@H](O)[C@H](O)[C@H]1O
inactive: max response (CRL-7250) -4.94% | outcome (HEK293) | outcome (HaCat [1]) | max response (KB-3-1) -14.4% | max response (NIH3T3 [2]) 3.34% | outcome (HACAT [3]) | outcome (HEK293T) | Potency (MCC-13) | Potency (MCC-26) | Potency (MKL-1) | Potency (MKL-2) | Potency (UISO) | Potency (WaGa) | Potency (C33A) | Potency (CAOV3)
